# The panel holds about 79,000 compounds, 15% with a hit somewhere; the sample as a whole holds those more often. Values without a mark were called inactive. Activity calls are given as the source filed them. No stated cut-off is given here; in the data, active means growth inhibition above about 70%; inactive means the rest.
# Assay: NCI Yeast Anticancer Drug Screen. Data for the bub3 strain (AID 167)
# Settings: S. cerevisiae bub3 mutant strain, at 50.0 µM, stronger effect = higher value
# Method in brief: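 Compounds were applied to a genetically altered yeast strain carrying a cell-cycle control defect. Growth inhibition was scored against vehicle-treated controls.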
row,SMILES,growth inhibition
1,CC(CN(C)C)C(=O)/C=C/c1c(Cl)cccc1Cl (stereo not given),74.9% (active)
2,COc1ccc(C(=O)c2cc(Br)ccc2O)cc1,94.5% (active)
3,COc1cccc(OC)c1C(=O)/C=C/c1ccccc1,50.9%
4,S=C(Nc1ccc(Cl)c(Cl)c1)SC1CCCCC1,83.3% (active)
5,Cc1sc(N=Nc2c(O)[nH]c3ccccc23)nc1-c1ccccc1,-20.1%
6,O=C(NC(c1ccccc1)N1CCOCC1)c1ccccc1 (stereo not given),83.4% (active)
7,Cc1nc2ccc3c(ccc4nc(C)c(N=Nc5ccc(C(=N)N)cc5)c(O)c43)c2c(O)c1N=Nc1ccc(C(=N)N)cc1,93.3% (active)
8,CN(C)CCNC(=O)C(c1ccccc1)c1ccccc1,98% (active)
9,CCOc1ccc(C(=O)CCN2CCOCC2)cc1,46%
10,O=S(Nc1ccccc1Br)c1ccccc1 (stereo not given),16.9%
11,CSC(=S)N/N=C(\C)c1ccc[nH]1,90.2% (active)
12,Cc1ccc(Cl)cc1NN,96.9% (active)
13,C[C@]12CC[C@H](O)C[C@@H]1CC[C@@H]1[C@@H]2CC[C@]2(C)[C@@H](c3cc(C(F)(F)F)n[nH]3)CC[C@@H]12,84.3% (active)
14,CCCOC(=O)C(S)C(S)C(=O)OCCC (stereo not given),26.8%
15,CCC(C)(C)c1cc(Br)c(NS(=O)(=O)c2ccc(NC(C)=O)cc2)c(Br)c1,6.5%
16,Cn1c2c(c3nc(N)nc(N)c3c1=O)CCc1ccccc1-2,68.5%
17,Cc1ccc(C(O)CCN2CCOCC2)c(C)c1 (stereo not given),70%
18,COC(=O)CCCC(=O)NC1=C(Nc2ccccc2)C(=O)c2ccccc2C1=O,61%
19,Oc1cc(Br)cc2cccnc12,88.7% (active)
20,COC(=O)Cc1cn[nH]c1C(=O)OC,-15.2%

row,SMILES,growth inhibition
1,O=C1CCCCCCC2=C1C(Sc1ccccc1)CC2 (stereo not given),60.1%
2,CC/C(=C1\C=CC(=O)S1)C(CC)c1ccc(OC(C)=O)cc1 (stereo not given),93.9% (active)
3,COc1ccc(C2=C(Cl)C(=O)N(c3ccc(C)cc3)C(=O)C2(Cl)Cl)cc1,76.3% (active)
4,CN(C)C1C[C@@H](O[Si](C)(C)C(C)(C)C)C=C1S(=O)(=O)c1ccccc1 (stereo not given in full),7.75%
5,NC(=O)C(=O)N/N=C/c1ccc([N+](=O)[O-])o1,14.3%
6,O=C(O)C1CCC(CC2CC3CCC2C3)CC1 (stereo not given),73.3% (active)
7,CCCCCCCCCCCCOCC[N+](CCO)(CCO)Cc1ccccc1,99% (active)
8,Cc1cc(C)cc([C@H](C)N=Cc2cc(Br)ccc2O)c1,95.2% (active)
9,C=CC1(c2ccc(OC)cc2)OCCCO1,90.8% (active)
10,CC(C)CCOC(=O)c1ccc(O)cc1.[Zn+2],88.5% (active)
11,C/C=C/C=C\C1OC(O)([C@H](CC)C(=O)NC/C=C/C=C(\C)[C@H](OC)C(C)C2OC(\C=C/C=C/C=C(\C)C(=O)c3c(O)ccn(C)c3=O)[C@H](O)[C@@H]2O)C(O)C(O)C1(C)C (stereo not given in full),26.1%
12,O=c1cccccc1[O-].O=c1cccccc1[O-].O=c1cccccc1[O-].[Dy+3],93.2% (active)
13,CCCC(=O)Oc1ccc(-c2ccc(Br)cc2)cc1,89.8% (active)
14,Oc1c(Cl)c(Cl)c(O)c2c1CCCC2,99.5% (active)
15,Clc1nc(Cl)nc(N2CCCc3ccccc32)n1,79% (active)
16,CC[C@H]1CN2CCc3cc(OC)c(OC)cc3[C@@H]2C[C@@H]1C[C@H]1NCCc2cc(OC)c(OC)cc21,2.55%
17,S=C(NCCc1ccccc1)N/N=C/c1ccc(Cl)cc1,85.6% (active)
18,O=C(O)Cc1ccc2c(c1O)C(=O)c1ccccc1C2=O,65.9%
19,CC1CCN(C(=S)NNC(C)c2cc3ccccc3cn2)CC1 (stereo not given),85.8% (active)
20,Cc1c[nH]c(C(=O)O)c1-c1ccc2c(-c3ccccc3)nc3ccccc3n12,85.9% (active)

# Assay: NCI Yeast Anticancer Drug Screen. Data for the mlh1 rad18 strain (AID 175)
# Settings: S. cerevisiae mlh1 rad18 strain growth inhibition; at 5.0 µM (retest, dose inferred, filed as 0.5); stronger effect = higher value
# Method in brief: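 In this whole-cell yeast screen, a strain with altered DNA damage repair is challenged with compound, and its growth is measured against matched vehicle-treated controls.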
row,SMILES,growth inhibition
1,CC(CN(C)C)C(=O)/C=C/c1c(Cl)cccc1Cl (stereo not given),3%
2,COc1ccc(C(=O)c2cc(Br)ccc2O)cc1,-1%
3,COc1cccc(OC)c1C(=O)/C=C/c1ccccc1,1%
4,S=C(Nc1ccc(Cl)c(Cl)c1)SC1CCCCC1,20%
5,Cc1sc(N=Nc2c(O)[nH]c3ccccc23)nc1-c1ccccc1,11%
6,O=C(NC(c1ccccc1)N1CCOCC1)c1ccccc1 (stereo not given),-9%
7,Cc1nc2ccc3c(ccc4nc(C)c(N=Nc5ccc(C(=N)N)cc5)c(O)c43)c2c(O)c1N=Nc1ccc(C(=N)N)cc1,2%
8,CN(C)CCNC(=O)C(c1ccccc1)c1ccccc1,30%
9,CCOc1ccc(C(=O)CCN2CCOCC2)cc1,6%
10,O=S(Nc1ccccc1Br)c1ccccc1 (stereo not given),-4%
11,CSC(=S)N/N=C(\C)c1ccc[nH]1,2%
12,Cc1ccc(Cl)cc1NN,5%
13,C[C@]12CC[C@H](O)C[C@@H]1CC[C@@H]1[C@@H]2CC[C@]2(C)[C@@H](c3cc(C(F)(F)F)n[nH]3)CC[C@@H]12,12%
14,CCCOC(=O)C(S)C(S)C(=O)OCCC (stereo not given),2%
15,CCC(C)(C)c1cc(Br)c(NS(=O)(=O)c2ccc(NC(C)=O)cc2)c(Br)c1,8%
16,Cn1c2c(c3nc(N)nc(N)c3c1=O)CCc1ccccc1-2,0%
17,Cc1ccc(C(O)CCN2CCOCC2)c(C)c1 (stereo not given),23%
18,COC(=O)CCCC(=O)NC1=C(Nc2ccccc2)C(=O)c2ccccc2C1=O,23%
19,Oc1cc(Br)cc2cccnc12,99% (active)
20,COC(=O)Cc1cn[nH]c1C(=O)OC,-117%

row,SMILES,growth inhibition
1,O=C1CCCCCCC2=C1C(Sc1ccccc1)CC2 (stereo not given),-13%
2,CC/C(=C1\C=CC(=O)S1)C(CC)c1ccc(OC(C)=O)cc1 (stereo not given),-4%
3,COc1ccc(C2=C(Cl)C(=O)N(c3ccc(C)cc3)C(=O)C2(Cl)Cl)cc1,12%
4,CN(C)C1C[C@@H](O[Si](C)(C)C(C)(C)C)C=C1S(=O)(=O)c1ccccc1 (stereo not given in full),4%
5,NC(=O)C(=O)N/N=C/c1ccc([N+](=O)[O-])o1,16%
6,O=C(O)C1CCC(CC2CC3CCC2C3)CC1 (stereo not given),-125%
7,CCCCCCCCCCCCOCC[N+](CCO)(CCO)Cc1ccccc1,98% (active)
8,Cc1cc(C)cc([C@H](C)N=Cc2cc(Br)ccc2O)c1,2%
9,C=CC1(c2ccc(OC)cc2)OCCCO1,-16%
10,CC(C)CCOC(=O)c1ccc(O)cc1.[Zn+2],3%
11,C/C=C/C=C\C1OC(O)([C@H](CC)C(=O)NC/C=C/C=C(\C)[C@H](OC)C(C)C2OC(\C=C/C=C/C=C(\C)C(=O)c3c(O)ccn(C)c3=O)[C@H](O)[C@@H]2O)C(O)C(O)C1(C)C (stereo not given in full),-41%
12,O=c1cccccc1[O-].O=c1cccccc1[O-].O=c1cccccc1[O-].[Dy+3],10%
13,CCCC(=O)Oc1ccc(-c2ccc(Br)cc2)cc1,-7%
14,Oc1c(Cl)c(Cl)c(O)c2c1CCCC2,78% (active)
15,Clc1nc(Cl)nc(N2CCCc3ccccc32)n1,2%
16,CC[C@H]1CN2CCc3cc(OC)c(OC)cc3[C@@H]2C[C@@H]1C[C@H]1NCCc2cc(OC)c(OC)cc21,1%
17,S=C(NCCc1ccccc1)N/N=C/c1ccc(Cl)cc1,61%
18,O=C(O)Cc1ccc2c(c1O)C(=O)c1ccccc1C2=O,0%
19,CC1CCN(C(=S)NNC(C)c2cc3ccccc3cn2)CC1 (stereo not given),50%
20,Cc1c[nH]c(C(=O)O)c1-c1ccc2c(-c3ccccc3)nc3ccccc3n12,12%

# — PubChem BioAssay (NCI)
